Among all 5,500 compounds or so, about 2,000 (36%) were called active. Roughly 18% stayed inconclusive and do not appear here. Cut-off read from the data, not from the text of the source: active = normalized growth mostly below about 0.91 (no sharp cut-off); inconclusive = no clear call, values can overlap the other calls; inactive = mostly above about 0.92. Some of the results follow.
Experiment: chemical genetic growth profiling, strain panel (AID 1159580);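 note: tested at 20 µM; growth read once vehicle control cultures reached saturation at 30 °C; 1 = growth at the plate median or of vehicle wells; lower values mean less growth of the strain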
Conditions: growth OD

Measured: normalized growth

CC(=O)O[C@@H]1CC2C(C)(C)[C@H](O)C=C[C@]2(C)C2CC[C@]3(C)C(=CC(=O)O[C@H]3c3ccoc3)[C@@]21C (stereo partly specified)
inactive: S. cerevisiae deletion strains, locus YAL021C, strain ccr4, hits give low values 0.971 | S. cerevisiae deletion strains, locus YAL026C, strain drs2, hits give low values 0.983 | S. cerevisiae deletion strains, locus YAL030W, strain snc1, hits give low values 0.974 | S. cerevisiae deletion strains, locus YBL061C, strain skt5, hits give low values 0.987 | S. cerevisiae deletion strains, locus YBR009C, strain hhf1, hits give low values 0.984 | S. cerevisiae deletion strains, locus YBR021W, strain FUR4, hits give low values 0.987 | S. cerevisiae deletion strains, locus YBR023C, strain chs3, hits give low values 0.993 | S. cerevisiae deletion strains, locus YBR171W, strain sec66, hits give low values 0.988 | S. cerevisiae deletion strains, locus YBR229C, strain ROT2, hits give low values 0.996 | S. cerevisiae deletion strains, locus YBR231C, strain swc5, hits give low values 0.99 | S. cerevisiae deletion strains, locus YBR279W, strain paf1, hits give low values 0.99 | S. cerevisiae deletion strains, locus YCL011C, strain gbp2, hits give low values 0.996 | S. cerevisiae deletion strains, locus YCL016C, strain dcc1, hits give low values 0.995 | S. cerevisiae deletion strains, locus YCL029C, strain bik1, hits give low values 1.01 | S. cerevisiae deletion strains, locus YCL061C, strain MRC1, hits give low values 1 | S. cerevisiae deletion strains, locus YCL069W, strain vba3, hits give low values 0.994 | S. cerevisiae deletion strains, locus YCR088W, strain abp1, hits give low values 0.983 | S. cerevisiae deletion strains, locus YDL005C, strain med2, hits give low values 0.967 | S. cerevisiae deletion strains, locus YDL035C, strain GPR1, hits give low values 1.03 | S. cerevisiae deletion strains, locus YDL040C, strain nat1, hits give low values 0.983 | S. cerevisiae deletion strains, locus YDL074C, strain BRE1, hits give low values 0.999 | S. cerevisiae deletion strains, locus YDL101C, strain DUN1, hits give low values 1.01 | S. cerevisiae deletion strains, locus YDL185W, strain tfp1, hits give low values 1.01 | S. cerevisiae deletion strains, locus YDL192W, strain arf1, hits give low values 1.01 | S. cerevisiae deletion strains, locus YDR001C, strain nth1, hits give low values 0.976 | S. cerevisiae deletion strains, locus YDR069C, strain doa4, hits give low values 0.978 | S. cerevisiae deletion strains, locus YDR101C, strain arx1, hits give low values 1.02 | S. cerevisiae deletion strains, locus YDR137W, strain rgp1, hits give low values 0.956 | S. cerevisiae deletion strains, locus YDR159W, strain sac3, hits give low values 0.962 | S. cerevisiae deletion strains, locus YDR162C, strain NBP2, hits give low values 1.02 | S. cerevisiae deletion strains, locus YDR195W, strain ref2 0.969 | S. cerevisiae deletion strains, locus YDR297W, strain sur2, hits give low values 0.973 | S. cerevisiae deletion strains, locus YDR318W, strain mcm21, hits give low values 1 | S. cerevisiae deletion strains, locus YDR334W, strain swr1, hits give low values 0.972 | S. cerevisiae deletion strains, locus YDR335W, strain msn5, hits give low values 0.975 | S. cerevisiae deletion strains, locus YDR388W, hits give low values 1 | S. cerevisiae deletion strains, locus YDR392W, strain spt3, hits give low values 0.989 | S. cerevisiae deletion strains, locus YDR502C, strain sam2, hits give low values 1.01 | S. cerevisiae deletion strains, locus YEL003W, strain gim4, hits give low values 0.985 | S. cerevisiae deletion strains, locus YEL037C, strain rad23, hits give low values 0.984 | S. cerevisiae deletion strains, locus YEL061C, strain CIN8 (second series), hits give low values 0.988 | S. cerevisiae deletion strains, locus YEL061C, strain CIN8, hits give low values 1 | S. cerevisiae deletion strains, locus YER015W, strain faa2, hits give low values 0.991 | S. cerevisiae deletion strains, locus YER016W, strain bim1, hits give low values 0.993 | S. cerevisiae deletion strains, locus YER110C, hits give low values 0.996 | S. cerevisiae deletion strains, locus YER111C, strain swi4, hits give low values 0.975 | S. cerevisiae deletion strains, locus YER155C, strain BEM2 (second series), hits give low values 0.985 | S. cerevisiae deletion strains, locus YER155C, strain BEM2, hits give low values 0.997 | S. cerevisiae deletion strains, locus YER167W, strain BCK2, hits give low values 1.01 | S. cerevisiae deletion strains, locus YFR010W, strain ubp6, hits give low values 0.97 | S. cerevisiae deletion strains, locus YGL078C, strain dbp3, hits give low values 1 | S. cerevisiae deletion strains, locus YGL086W, strain mad1, hits give low values 0.993 | S. cerevisiae deletion strains, locus YGL167C, strain pmr1, hits give low values 0.987 | S. cerevisiae deletion strains, locus YGL173C, strain kem1, hits give low values 0.977 | S. cerevisiae deletion strains, locus YGL227W, strain vid30, hits give low values 0.989 | S. cerevisiae deletion strains, locus YGL240W, strain doc1, hits give low values 0.993 | S. cerevisiae deletion strains, locus YGL248W, strain PDE1, hits give low values 1.01 | S. cerevisiae deletion strains, locus YGL253W, strain hxk2, hits give low values 0.985 | S. cerevisiae deletion strains, locus YGR135W, strain pre9, hits give low values 1 | S. cerevisiae deletion strains, locus YGR229C, strain SMI1, hits give low values 1.04 | S. cerevisiae deletion strains, locus YGR252W, strain gcn5, hits give low values 0.97 | S. cerevisiae deletion strains, locus YHR013C, strain ard1, hits give low values 0.98 | S. cerevisiae deletion strains, locus YHR027C, strain rpn1, hits give low values 0.994 | S. cerevisiae deletion strains, locus YHR030C, strain SLT2, hits give low values 1.01 | S. cerevisiae deletion strains, locus YHR079C, strain IRE1 (second series), hits give low values 1 | S. cerevisiae deletion strains, locus YHR094C, strain hxt1, hits give low values 1 | S. cerevisiae deletion strains, locus YHR129C, strain ARP1, hits give low values 1.01 | S. cerevisiae deletion strains, locus YHR142W, strain chs7, hits give low values 0.993 | S. cerevisiae deletion strains, locus YHR200W, strain rpn10, hits give low values 1 | S. cerevisiae deletion strains, locus YIL066C, strain RNR3, hits give low values 1 | S. cerevisiae deletion strains, locus YIL073C, strain SPO22, hits give low values 1.01 | S. cerevisiae deletion strains, locus YIL125W, strain kgd1, hits give low values 0.99 | S. cerevisiae deletion strains, locus YIR030C, strain dcg1, hits give low values 0.997 | S. cerevisiae deletion strains, locus YJL092W, strain hpr5, hits give low values 0.984 | S. cerevisiae deletion strains, locus YJL095W, strain BCK1 (second series), hits give low values 0.981 | S. cerevisiae deletion strains, locus YJL095W, strain BCK1, hits give low values 1.02 | S. cerevisiae deletion strains, locus YJL115W, strain asf1, hits give low values 0.964 | S. cerevisiae deletion strains, locus YJL129C, strain trk1, hits give low values 0.988 | S. cerevisiae deletion strains, locus YJL134W, strain LCB3, hits give low values 1.01 | S. cerevisiae deletion strains, locus YJL154C, strain vps35, hits give low values 0.981 | S. cerevisiae deletion strains, locus YJL164C, strain tpk1, hits give low values 0.991 | S. cerevisiae deletion strains, locus YJL166W, strain qcr8, hits give low values 0.993 | S. cerevisiae deletion strains, locus YJL168C, strain set2, hits give low values 0.99 | S. cerevisiae deletion strains, locus YJL187C, strain SWE1 (second series), hits give low values 1.01 | S. cerevisiae deletion strains, locus YJL187C, strain SWE1, hits give low values 0.986 | S. cerevisiae deletion strains, locus YKL009W, strain mrt4, hits give low values 0.993 | S. cerevisiae deletion strains, locus YKL068W, hits give low values 1.01 | S. cerevisiae deletion strains, locus YKL085W, strain MDH1 (second series), hits give low values 0.997 | S. cerevisiae deletion strains, locus YKL085W, strain MDH1, hits give low values 0.997 | S. cerevisiae deletion strains, locus YKL160W, strain elf1, hits give low values 0.992 | S. cerevisiae deletion strains, locus YKL190W, strain CNB1, hits give low values 1.01 | S. cerevisiae deletion strains, locus YKR001C, strain vps1, hits give low values 1 | S. cerevisiae deletion strains, locus YKR026C, strain gcn3, hits give low values 0.99 | S. cerevisiae deletion strains, locus YKR091W, strain srl3, hits give low values 0.99 | S. cerevisiae deletion strains, locus YLL001W, strain dnm1, hits give low values 0.983 | S. cerevisiae deletion strains, locus YLL026W, hits give low values 0.987 | S. cerevisiae deletion strains, locus YLL041C, strain sdh2, hits give low values 0.985 | S. cerevisiae deletion strains, locus YLR027C, strain aat2, hits give low values 0.979 | S. cerevisiae deletion strains, locus YLR039C, strain RIC1, hits give low values 1.07 | S. cerevisiae deletion strains, locus YLR058C, strain SHM2, hits give low values 1 | S. cerevisiae deletion strains, locus YLR102C, strain apc9, hits give low values 0.998 | S. cerevisiae deletion strains, locus YLR221C, strain rsa3, hits give low values 0.993 | S. cerevisiae deletion strains, locus YLR258W, strain gsy2, hits give low values 0.998 | S. cerevisiae deletion strains, locus YLR262C, strain YPT6 (second series), hits give low values 0.978 | S. cerevisiae deletion strains, locus YLR268W, strain sec22, hits give low values 0.997 | S. cerevisiae deletion strains, locus YLR320W, strain mms22, hits give low values 0.991 | S. cerevisiae deletion strains, locus YLR342W, strain FKS1 (second series), hits give low values 1.01 | S. cerevisiae deletion strains, locus YLR342W, strain FKS1, hits give low values 0.991 | S. cerevisiae deletion strains, locus YLR357W, strain rsc2, hits give low values 0.947 | S. cerevisiae deletion strains, locus YLR370C, strain arc18, hits give low values 0.992 | S. cerevisiae deletion strains, locus YLR371W, strain rom2, hits give low values 1 | S. cerevisiae deletion strains, locus YLR384C, strain iki3, hits give low values 1 | S. cerevisiae deletion strains, locus YLR418C, strain cdc73, hits give low values 0.98 | S. cerevisiae deletion strains, locus YML016C, strain PPZ1, hits give low values 1 | S. cerevisiae deletion strains, locus YML032C, strain rad52, hits give low values 0.991 | S. cerevisiae deletion strains, locus YML120C, strain ndi1, hits give low values 0.994 | S. cerevisiae deletion strains, locus YML124C, strain tub3, hits give low values 1 | S. cerevisiae deletion strains, locus YMR058W, strain fet3, hits give low values 0.974 | S. cerevisiae deletion strains, locus YMR078C, strain ctf18, hits give low values 0.992 | S. cerevisiae deletion strains, locus YMR125W, strain sto1, hits give low values 0.978 | S. cerevisiae deletion strains, locus YMR129W, hits give low values 0.999 | S. cerevisiae deletion strains, locus YMR205C, strain PFK2, hits give low values 0.98 | S. cerevisiae deletion strains, locus YMR223W, strain ubp8, hits give low values 1 | S. cerevisiae deletion strains, locus YMR231W, strain pep5, hits give low values 0.967 | S. cerevisiae deletion strains, locus YMR307W, strain GAS1, hits give low values 0.99 | S. cerevisiae deletion strains, locus YNL067W, strain RPL9B, hits give low values 1.02 | S. cerevisiae deletion strains, locus YNL071W, strain lat1, hits give low values 0.991 | S. cerevisiae deletion strains, locus YNL128W, strain TEP1, hits give low values 1.02 | S. cerevisiae deletion strains, locus YNL209W, strain ssb2, hits give low values 0.998 | S. cerevisiae deletion strains, locus YNL233W, strain BNI4, hits give low values 1.02 | S. cerevisiae deletion strains, locus YNL248C, strain rpa49, hits give low values 0.966 | S. cerevisiae deletion strains, locus YNL250W, strain rad50, hits give low values 0.996 | S. cerevisiae deletion strains, locus YNL271C, strain bni1, hits give low values 1 | S. cerevisiae deletion strains, locus YNL298W, strain CLA4, hits give low values 1.01 | S. cerevisiae deletion strains, locus YNL307C, strain MCK1, hits give low values 0.995 | S. cerevisiae deletion strains, locus YNL322C, strain KRE1 (second series), hits give low values 1 | S. cerevisiae deletion strains, locus YNL322C, strain KRE1, hits give low values 1.01 | S. cerevisiae deletion strains, locus YNR049C, strain mso1, hits give low values 0.987 | S. cerevisiae deletion strains, locus YNR052C, strain pop2, hits give low values 0.995 | S. cerevisiae deletion strains, locus YOL012C, strain htz1 1.25 | S. cerevisiae deletion strains, locus YOL147C, strain pex11, hits give low values 0.996 | S. cerevisiae deletion strains, locus YOR001W, strain rrp6, hits give low values 0.984 | S. cerevisiae deletion strains, locus YOR061W, strain CKA2, hits give low values 0.997 | S. cerevisiae deletion strains, locus YOR069W, strain VPS5, hits give low values 1 | S. cerevisiae deletion strains, locus YOR070C, strain gyp1, hits give low values 1.01 | S. cerevisiae deletion strains, locus YOR080W, strain dia2, hits give low values 0.995 | S. cerevisiae deletion strains, locus YOR083W, strain WHI5, hits give low values 0.994 | S. cerevisiae deletion strains, locus YOR106W, strain vam3, hits give low values 0.99 | S. cerevisiae deletion strains, locus YOR136W, strain idh2, hits give low values 1 | S. cerevisiae deletion strains, locus YOR144C, strain elg1, hits give low values 0.999 | S. cerevisiae deletion strains, locus YOR184W, strain ser1, hits give low values 1.01 | S. cerevisiae deletion strains, locus YOR265W, strain rbl2, hits give low values 0.979 | S. cerevisiae deletion strains, locus YOR270C, strain vph1, hits give low values 0.914 | S. cerevisiae deletion strains, locus YOR290C, strain snf2, hits give low values 1 | S. cerevisiae deletion strains, locus YOR316C, strain cot1, hits give low values 0.999 | S. cerevisiae deletion strains, locus YPL051W, strain arl3, hits give low values 0.995 | S. cerevisiae deletion strains, locus YPL078C, strain atp4, hits give low values 0.989 | S. cerevisiae deletion strains, locus YPL106C, strain sse1, hits give low values 0.998 | S. cerevisiae deletion strains, locus YPL240C, strain hsp82, hits give low values 0.995 | S. cerevisiae deletion strains, locus YPL241C, strain CIN2, hits give low values 1.01 | S. cerevisiae deletion strains, locus YPR119W, strain clb2, hits give low values 0.994 | S. cerevisiae deletion strains, locus YPR141C, strain kar3, hits give low values 0.993 | S. cerevisiae deletion strains, locus YPR163C, strain tif3, hits give low values 0.994 | S. cerevisiae deletion strains, locus YPR167C, strain met16, hits give low values 0.996 | S. cerevisiae deletion strains, strain wtn01, hits give low values 1 | S. cerevisiae strains, strain wild type, hits give low values 1.02
